Counter-ions that a name gives are not always drawn.
Columns and labels:
Details in all cases: 20 µM
[1] = system: Haemophilus parainfluenzae; assay: growth AUC normalised to DMSO control (fraction of control); higher = less growth inhibition, active = hit call of the paper
In short: (§1)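 Pathogens were passaged twice under anaerobic conditions, then inoculated into pre-reduced mGAM plates at a starting OD578 of 0.01, with compound at 20 μM and 1% DMSO, and sealed with breathable membranes. For Haemophilus parainfluenzae, the medium was supplemented with hemin and NAD. OD578 was read every hour for 24 h in three biological replicates. Growth-curve AUC was calculated by the trapezoidal rule up to the exponential-to-stationary transition and normalised to DMSO controls on the same plate.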

[2] = system: Salmonella enterica typhimurium; assay: as above
In short: as §1

Shigella flexneri = assay: as above
In short: as §1

Vibrio cholerae = assay: as above
In short: as §1

[3] = system: Yersinia pseudotuberculosis; assay: as above
In short: as §1

P. vulgatus RND KO = assay: growth AUC normalised to DMSO control (median) (fraction of control); higher = less growth inhibition, active = hit call of the paper
In short: (§2)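 Each strain went through two overnight passages under anaerobic conditions before growth in mGAM in 96-well plates, starting at OD578 0.01, with each compound from the approved-drug library at 20 μM and 1% DMSO. Inside an anaerobic incubator, OD578 was recorded every hour for 24 h. Growth curves were cut off at entry into stationary phase, and the area under the curve was calculated by the trapezoidal rule and normalised to vehicle wells on the same plate. Reported values are medians of three biological replicates.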

P. vulgatus WT = assay: as above
In short: as §2

[4] = system: S. enterica typhimurium WT; assay: as above
In short: as §2

[5] = system: S. enterica typhimurium tolC KO; assay: as above
In short: as §2
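Throughout, for growth AUC normalised to DMSO control (median): active when median AUC fell below 0.1.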

Compound	growth AUC normalised to DMSO control [1]	growth AUC normalised to DMSO control [2]	growth AUC normalised to DMSO control (Shigella flexneri)	growth AUC normalised to DMSO control (Vibrio cholerae)	growth AUC normalised to DMSO control [3]	growth AUC normalised to DMSO control (P. vulgatus RND KO)	growth AUC normalised to DMSO control (P. vulgatus WT)	growth AUC normalised to DMSO control [4]	growth AUC normalised to DMSO control [5]
CN(Cc1cnc2nc(N)nc(N)c2n1)c1ccc(C(=O)N[C@@H](CCC(=O)O)C(=O)O)cc1 [Amethopterin]	0.0201 (active)								
Cc1ncc(C[n+]2csc(CCO)c2C)c(N)n1 [Thiamine hydrochloride]	0.964 (inactive)								
CCN1CCCC1CNC(=O)c1cc(S(=O)(=O)CC)c(N)cc1OC (configuration not stated) [Amisulpride]	0.997 (inactive)								
CN(C)CCOC(c1ccccc1)c1ccccc1 [Diphenhydramine hydrochloride]	0.992 (inactive)								
Nc1nc(=O)c2c([nH]1)NC[C@@H](CNc1ccc(C(=O)N[C@@H](CCC(=O)O)C(=O)O)cc1)N2C=O [Folinic acid calcium salt]	1 (inactive)								
CN(C)CCOC(=O)COc1ccc(Cl)cc1 [Meclofenoxate hydrochloride]	0.896 (inactive)								
CN(C)CCN1C(=O)c2ccccc2N(C)c2ccccc21 [Dibenzepine hydrochloride]	0.97 (inactive)								
C=C[C@H]1CN2CC[C@H]1C[C@@H]2[C@@H](O)c1ccnc2ccc(OC)cc12 [Quinidine hydrochloride monohydrate]	1.01 (inactive)								
COc1cnc(NS(=O)(=O)c2ccc(N)cc2)nc1 [Sulfameter]	0.98 (inactive)								
CC[N+](CC)(CC)CCOc1cccc(OCC[N+](CC)(CC)CC)c1OCC[N+](CC)(CC)CC [Gallamine triethiodide]	1.09 (inactive)								
CC(C)/N=c1\cc2n(-c3ccc(Cl)cc3)c3ccccc3nc-2cc1Nc1ccc(Cl)cc1 [Clofazimine]	1 (inactive)								
CN1CCN(C(c2ccccc2)c2ccccc2)CC1 [Cyclizine hydrochloride]	0.995 (inactive)								
CC(=O)N[C@@H](CC(C)C)C(=O)O [N-Acetyl-L-leucine]	1.02 (inactive)								
CC[C@H](C)[C@H]1O[C@]2(C=C[C@@H]1C)C[C@@H]1C[C@@H](C/C=C(\C)[C@@H](O[C@H]3C[C@H](OC)[C@@H](O[C@H]4C[C@H](OC)[C@@H](O)[C@H](C)O4)[C@H](C)O3)[C@@H](C)/C=C/C=C3\CO[C@@H]4[C@H](O)C(C)=C[C@@H](C(=O)O1)[C@]34O)O2.CO[C@H]1C[C@H](O[C@H]2[C@H](C)O[C@@H](O[C@@H]3/C(C)=C/C[C@@H]4C[C@@H](C[C@]5(C=C[C@H](C)[C@@H](C(C)C)O5)O4)OC(=O)[C@@H]4C=C(C)[C@@H](O)[C@H]5OC/C(=C\C=C\[C@@H]3C)[C@]54O)C[C@@H]2OC)O[C@@H](C)[C@@H]1O [Avermectin B1]		1.02 (inactive)	1.03 (inactive)	1.02 (inactive)	1.01 (inactive)				
CC(C)(N)Cc1ccccc1 [Phentermine hydrochloride]	1.02 (inactive)	1.02 (inactive)	1.03 (inactive)	1.04 (inactive)	1.01 (inactive)	0.0617 (active)	0.458 (inactive)	0.992 (inactive)	0.996 (inactive)
CN1CCN(C(=O)OC2c3nccnc3C(=O)N2c2ccc(Cl)cn2)CC1 (configuration not stated) [Zopiclone]	1.01 (inactive)	0.996 (inactive)	1 (inactive)	0.998 (inactive)	0.996 (inactive)	0.999 (inactive)	1.01 (inactive)	0.994 (inactive)	0.999 (inactive)
C=CCC1(CC(C)C)C(=O)NC(=O)NC1=O [Butalbital]	0.978 (inactive)	1 (inactive)	0.999 (inactive)	1.02 (inactive)	1 (inactive)	0.99 (inactive)	0.998 (inactive)	0.992 (inactive)	1.01 (inactive)

Compound	growth AUC normalised to DMSO control [1]	growth AUC normalised to DMSO control [2]	growth AUC normalised to DMSO control (Shigella flexneri)	growth AUC normalised to DMSO control (Vibrio cholerae)	growth AUC normalised to DMSO control [3]	growth AUC normalised to DMSO control (P. vulgatus RND KO)	growth AUC normalised to DMSO control (P. vulgatus WT)	growth AUC normalised to DMSO control [4]	growth AUC normalised to DMSO control [5]
CC(CCc1ccccc1)NC(C)C(O)c1ccc(O)cc1 (configuration not stated) [Nylidrin]	0.988 (inactive)	0.987 (inactive)	0.994 (inactive)	0.983 (inactive)	0.993 (inactive)	1 (inactive)	0.998 (inactive)	1 (inactive)	0.991 (inactive)
O=[N+]([O-])O[C@H]1CO[C@H]2[C@@H]1OC[C@H]2O[N+](=O)[O-] [Isosorbide dinitrate]	1.07 (inactive)	1.03 (inactive)	1.02 (inactive)	1.09 (inactive)	1.01 (inactive)	0.94 (inactive)	0.94 (inactive)	0.996 (inactive)	1.01 (inactive)
CCC1(CC)C(=O)C=CNC1=O [Pyrithyldione]	1.01 (inactive)	0.992 (inactive)	1 (inactive)	1.05 (inactive)	1 (inactive)	1.01 (inactive)	1 (inactive)	1.02 (inactive)	0.998 (inactive)
CN(C)[C@@H]1C(=O)C(C(N)=O)=C(O)[C@@]2(O)C(=O)C3=C(O)c4c(O)cccc4[C@@](C)(O)[C@H]3[C@H](O)[C@@H]12 [Oxytetracycline dihydrate]	0.0523 (active)	0.00147 (active)	0.015 (active)	0.0278 (active)	0.0752 (active)	0.00913 (active)	0.0112 (active)	0.0149 (active)	0.00753 (active)
CC(Cc1ccc(O)cc1)NCC(O)c1cc(O)cc(O)c1 (configuration not stated) [Fenoterol hydrobromide]	0.991 (inactive)	1.01 (inactive)	0.962 (inactive)	1.01 (inactive)	0.998 (inactive)	1.03 (inactive)	1.03 (inactive)	1.01 (inactive)	1 (inactive)
Oc1cc(Cl)ccc1Oc1ccc(Cl)cc1Cl [Triclosan]	0.0433 (active)	0.00977 (active)	0.0073 (active)	0.184 (active)	0.911 (inactive)	0.462 (inactive)	0.357 (inactive)	0.00521 (active)	0.00694 (active)
C[N+](C)(C)CCCCCCCCCC[N+](C)(C)C [Decamethonium bromide]	1.03 (inactive)	1 (inactive)	1.03 (inactive)	1.07 (inactive)	1 (inactive)	0.997 (inactive)	1.07 (inactive)	1.01 (inactive)	1 (inactive)
C[C@]12Cc3c[nH]nc3C[C@@H]1CC[C@@H]1[C@@H]2CC[C@@]2(C)[C@H]1CC[C@]2(C)O [Stanozolol]	0.949 (inactive)	1.01 (inactive)	0.987 (inactive)	0.998 (inactive)	1 (inactive)	0.959 (inactive)	0.966 (inactive)	1.02 (inactive)	0.966 (inactive)
CN1[C@@H]2C[C@@H](OC(=O)[C@H](CO)c3ccccc3)C[C@H]1[C@@H]1O[C@@H]12 [Scopolamine hydrochloride]	1.06 (inactive)	1.03 (inactive)	1.06 (inactive)	1.06 (inactive)	1.03 (inactive)	1.03 (inactive)	1.05 (inactive)	1 (inactive)	1.01 (inactive)
CC(=O)O[C@H]1C[C@@H]2CC[C@@H]3[C@H](CC[C@@]4(C)[C@H]3C[C@H]([N+]3(C)CCCCC3)[C@@H]4OC(C)=O)[C@@]2(C)C[C@@H]1[N+]1(C)CCCCC1 [Pancuronium bromide]	1.04 (inactive)	1.01 (inactive)	1.05 (inactive)	1.04 (inactive)	1 (inactive)	1.01 (inactive)	1.04 (inactive)	1.03 (inactive)	1.01 (inactive)
CN1CCC2(C)c3cc(O)ccc3N(C)C12 (single isomer, unassigned; (-)) [(-) Eseroline fumarate salt]	1.02 (inactive)	0.999 (inactive)	1.01 (inactive)	0.995 (inactive)	1.01 (inactive)	0.979 (inactive)	0.999 (inactive)	1.01 (inactive)	0.999 (inactive)
CC(C)[N+](C)(CCC(C(N)=O)(c1ccccc1)c1ccccc1)C(C)C [Isopropamide iodide]	0.981 (inactive)	0.998 (inactive)	1 (inactive)	1 (inactive)	0.991 (inactive)	0.995 (inactive)	1.02 (inactive)	1 (inactive)	0.993 (inactive)
C[N+]1(C)[C@@H]2CC[C@H]1C[C@@H](OC(=O)C(CO)c1ccccc1)C2 (some centres not stated) [Methylatropine nitrate]	1.05 (inactive)	1.01 (inactive)	1.03 (inactive)	1.02 (inactive)	1 (inactive)	1.02 (inactive)	1.04 (inactive)	0.999 (inactive)	1.02 (inactive)
CNCC(O)c1ccc(O)cc1 (configuration not stated) [Synephrine]	1.04 (inactive)	1.01 (inactive)	1.05 (inactive)	1.03 (inactive)	1.01 (inactive)	0.984 (inactive)	0.984 (inactive)	1 (inactive)	0.999 (inactive)
CN(C)C(=O)Oc1cc(OC(=O)N(C)C)cc(C(O)CNC(C)(C)C)c1 (configuration not stated) [Bambuterol hydrochloride]	0.992 (inactive)	1 (inactive)	0.997 (inactive)	1 (inactive)	1.02 (inactive)	1.05 (inactive)	1.02 (inactive)	1.01 (inactive)	1.01 (inactive)
NC(=O)CN1CCCC1=O [Piracetam]	0.975 (inactive)	0.991 (inactive)	0.957 (inactive)	0.992 (inactive)	0.993 (inactive)	0.989 (inactive)	0.982 (inactive)	0.984 (inactive)	0.996 (inactive)
CNC(=O)Oc1ccc2c(c1)[C@]1(C)CCN(C)[C@@H]1N2C [Eserine hemisulfate salt]	0.975 (inactive)	1.01 (inactive)	1.02 (inactive)	1.06 (inactive)	0.97 (inactive)	1.07 (inactive)	1.06 (inactive)	0.999 (inactive)	0.993 (inactive)
